Records with an inconclusive call do not appear. Unmarked numbers belong to inactive results. Activity calls are given as the source filed them. The call rests on the fitted dose curve; in most records, active means well fitted curve in the direction sought with a large enough effect; inconclusive means small, poorly fitted or top-dose-only effect, or another doubt; inactive means no such curve, though single readings can be large; an effect the other way counts as inactive or inconclusive.

The target in test [1] is Rap guanine nucleotide exchange factor 3 (Homo sapiens) (UniProt O95398). Put plainly: Confirmatory qHTS for antagonist of cAMP-regulated guanine nucleotide exchange factor 3 (EPAC1) (AID 1645880). Further: nearly all actives have a fitted effect of over 55% in size. Further: potency means the concentration at half of the fitted maximal effect.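 On activity, negative = inhibition: plate controls were DMSO only for no effect and full effect of the ATA control for full effect.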 The settings on record: EPAC1 Rap1B-BODIPY-GDP exchange, fluorescence; activity, negative = inhibition: at 115 µM (top of the series). The gist of the method:
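Nucleotide exchange uses 100 nM EPAC1, 250 nM RAP1B-BODIPY-GDP and 50 uM GDP, with compounds in a concentration-titration series. After 5 min at room temperature, fluorescence (480 nm ex/540 nm em) is read every 5 min for 30 min. Data are normalized to control ATA and DMSO.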
Background: In qHTS, concentration-response curves come from the screen itself.

Test [2] shares this target. Briefly: Confirmatory qHTS for agonist of cAMP-regulated guanine nucleotide exchange factor 3 (EPAC1) (AID 1645881).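 Further: EPAC1 catalysed release of BODIPY-GDP from Rap1B seen as fluorescence loss; 100% = effect of cAMP agonist control; nearly all actives have a fitted effect of over 75% in size.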
Test [3] concerns the target Rap guanine nucleotide exchange factor 4 (Homo sapiens) (UniProt Q8WZA2). Briefly: Confirmatory qHTS for agonist of cAMP-regulated guanine nucleotide exchange factor 4 (EPAC2) (AID 1645884).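 Further: nucleotide exchange releases bodipy-GDP from Rap1 and this lowers its fluorescence; on the % scale 0 is the no-effect control and ±100 the full control effect; nearly all actives have a fitted effect of over 65% in size.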
Test [4] has the same target. Briefly: Confirmatory qHTS for antagonist of cAMP-regulated guanine nucleotide exchange factor 4 (EPAC2) (AID 1645885). Further: nearly all actives have a fitted effect of over 25% in size. Further: potency means the concentration at half of the fitted maximal effect. On activity change, negative = inhibition: on the % scale 0 is the no-effect control and ±100 the full control effect.
For test [5], the target named is Rap guanine nucleotide exchange factor 3 (Homo sapiens) (UniProt O95398). Briefly: Counterscreen qHTS for antagonist of cAMP-regulated guanine nucleotide exchange factor 3 (EPAC1) (AID 1645888).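 Further: fluorescence loss as bound BODIPY-GDP is released from Rap1B; % of control where 0% means no effect.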 The method in brief:
(§1)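 Rap1B-BODIPY-GDP 250 nM + GDP 50 uM; cpds 7-pt, final 9.74 nM–152 uM (activator mode) or from 7.32 nM upwards (inhibitor mode); RT; FI 480/540 nm at 5 and 30 min, then ± cAMP, reread.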
Background: The purpose of a counterscreen is to sort out artefacts and off-target activity.

Test [6] has the same target. Briefly: Counterscreen qHTS for agonist of cAMP-regulated guanine nucleotide exchange factor 3 (EPAC1) (AID 1645889). Further: nearly all actives have a fitted effect of over 40% in size. Further: potency means the concentration at half of the fitted maximal effect. On activation: % of control where 0% means no effect. The gist of the method:
as §1

Rap guanine nucleotide exchange factor 3 (Homo sapiens), sequence (O95398 whole entry, looked up): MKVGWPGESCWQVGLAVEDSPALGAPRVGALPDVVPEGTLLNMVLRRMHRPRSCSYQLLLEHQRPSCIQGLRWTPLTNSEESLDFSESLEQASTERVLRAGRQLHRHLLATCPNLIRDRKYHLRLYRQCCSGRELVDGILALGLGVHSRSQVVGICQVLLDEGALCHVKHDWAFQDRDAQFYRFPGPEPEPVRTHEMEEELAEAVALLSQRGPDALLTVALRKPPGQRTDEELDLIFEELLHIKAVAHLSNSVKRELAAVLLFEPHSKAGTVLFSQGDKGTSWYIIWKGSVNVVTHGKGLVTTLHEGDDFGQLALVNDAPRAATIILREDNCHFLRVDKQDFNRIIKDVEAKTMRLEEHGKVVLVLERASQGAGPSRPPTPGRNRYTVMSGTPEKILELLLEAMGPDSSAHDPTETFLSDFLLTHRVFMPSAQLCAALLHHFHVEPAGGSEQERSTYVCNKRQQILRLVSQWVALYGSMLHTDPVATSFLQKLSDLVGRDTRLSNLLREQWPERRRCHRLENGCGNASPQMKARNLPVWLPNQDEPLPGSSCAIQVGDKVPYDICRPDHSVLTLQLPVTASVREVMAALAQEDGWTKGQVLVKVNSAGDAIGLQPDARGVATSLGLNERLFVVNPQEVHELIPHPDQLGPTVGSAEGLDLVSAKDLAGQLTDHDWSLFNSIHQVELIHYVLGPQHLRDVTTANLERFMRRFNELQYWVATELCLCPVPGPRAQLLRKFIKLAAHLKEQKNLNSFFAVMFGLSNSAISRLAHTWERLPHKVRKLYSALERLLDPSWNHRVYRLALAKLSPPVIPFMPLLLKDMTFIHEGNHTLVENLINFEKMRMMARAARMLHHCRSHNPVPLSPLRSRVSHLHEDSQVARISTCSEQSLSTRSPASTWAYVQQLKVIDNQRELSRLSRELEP
Rap guanine nucleotide exchange factor 4 (Homo sapiens), sequence (Q8WZA2 whole entry, looked up): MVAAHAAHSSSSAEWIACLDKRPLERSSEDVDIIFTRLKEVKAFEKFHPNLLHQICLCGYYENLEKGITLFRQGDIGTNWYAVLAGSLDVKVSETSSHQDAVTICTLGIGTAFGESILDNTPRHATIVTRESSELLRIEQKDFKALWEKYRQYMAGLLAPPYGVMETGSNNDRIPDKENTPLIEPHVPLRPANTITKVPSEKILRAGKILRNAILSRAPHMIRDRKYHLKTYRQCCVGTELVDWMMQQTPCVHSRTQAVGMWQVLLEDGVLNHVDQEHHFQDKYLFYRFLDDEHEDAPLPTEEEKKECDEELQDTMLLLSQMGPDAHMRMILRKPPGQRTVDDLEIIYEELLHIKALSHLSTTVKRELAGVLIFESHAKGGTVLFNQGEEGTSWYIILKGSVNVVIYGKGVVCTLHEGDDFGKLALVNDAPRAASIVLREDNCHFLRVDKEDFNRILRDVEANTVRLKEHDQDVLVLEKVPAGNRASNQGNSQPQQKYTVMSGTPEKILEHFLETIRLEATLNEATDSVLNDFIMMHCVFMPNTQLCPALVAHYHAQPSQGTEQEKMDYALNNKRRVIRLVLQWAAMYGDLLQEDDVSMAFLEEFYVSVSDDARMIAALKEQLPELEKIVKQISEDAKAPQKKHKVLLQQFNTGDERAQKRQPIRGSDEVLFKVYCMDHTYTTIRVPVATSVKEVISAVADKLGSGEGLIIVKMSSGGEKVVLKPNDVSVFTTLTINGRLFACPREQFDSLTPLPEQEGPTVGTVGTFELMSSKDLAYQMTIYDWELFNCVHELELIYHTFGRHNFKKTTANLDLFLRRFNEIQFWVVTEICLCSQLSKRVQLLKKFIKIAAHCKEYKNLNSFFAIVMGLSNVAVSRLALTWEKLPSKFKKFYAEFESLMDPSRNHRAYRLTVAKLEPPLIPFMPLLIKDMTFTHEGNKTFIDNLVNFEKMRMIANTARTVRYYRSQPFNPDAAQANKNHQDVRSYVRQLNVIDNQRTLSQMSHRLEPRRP

`COc1cc(NS(=O)(=O)c2cc3[nH]c(=O)c(=O)[nH]c3cc2C)cc(OC)c1OC`: the Potency entry in test [1], in test [2] and in test [4] was “inactive” throughout. The activation is 2.04% [at 17.1 µM, percent relative to cAMP agonist control] in test [3] and 12.2% [at 30.8 µM] in test [6]. Moreover, the activity change, negative = inhibition in test [5] is -5.07% [at 30.8 µM].

In the case of `Cc1ccc(C)c(S(=O)(=O)N2CCN(C(=O)CCc3nc4ccccc4c(=O)[nH]3)CC2)c1`, the Potency result in test [1], in test [2] and in test [4] was “inactive” each time. In addition, the activation in test [3] is 4.63% [at 17.1 µM, percent relative to cAMP agonist control]; in test [6], 23.6% [at 30.8 µM]. The activity change, negative = inhibition in test [5] was -11.5% [at 30.8 µM].

On to `Cc1cccc(C)c1OC(=O)c1ccccc1`, for which the Potency entry in test [1], in test [2] and in test [4] was “inactive” each time. Moreover, the activation is 9.32% [at 17.1 µM, percent relative to cAMP agonist control] in test [3] and 6.89% [at 30.8 µM] in test [6]. Also, the activity change, negative = inhibition in test [5] is 6.4% [at 30.8 µM].

Turning to `CNC(=O)COC(=O)c1cc(-c2ccco2)nc2ccccc12`, the Potency in test [1] is 23.9 µM (active); in test [6], 50.1 µM (active). In addition, the Potency entry in test [2], in test [3], in test [4] and in test [5] was “inactive” each time.

Regarding `Cc1cc(C)c2cccc(N)c2n1`, the Potency entry in test [1], in test [2] and in test [4] was “inactive” in each case. Further, the activation is 3.77% [at 17.1 µM, percent relative to cAMP agonist control] in test [3] and 7.96% [at 30.8 µM] in test [6]. Further, the activity change, negative = inhibition in test [5] is 8.48% [at 30.8 µM].

As for `CCN1CCN(c2ccc(S(=O)(=O)N3CCOCC3)cc2NC(=O)c2cc(Cl)nc3ccccc23)CC1`, the Potency result in test [1], in test [2] and in test [4] was “inactive” each time. The activation in test [3] is 4.04% [at 17.1 µM, percent relative to cAMP agonist control]; in test [6] it was 5.03% [at 30.8 µM]. Further, the activity change, negative = inhibition in test [5] is 7.51% [at 30.8 µM].

Regarding `CCN1CCN(c2ccc(S(=O)(=O)N3CCCCC3)cc2NC(=O)C(C)Oc2ccc(F)cc2)CC1` (centres undefined), the Potency result in test [1], in test [2], in test [3], in test [4], in test [5] and in test [6] was “inactive” each time.

Consider `CCOC(=O)C1=C(CC)OC(N)=C(C#N)C1c1ccc(OC)c(OC)c1OC` (centres undefined), for which the Potency entry in test [1], in test [2] and in test [4] was “inactive” each time. The activation in test [3] is -0.762% [at 17.1 µM, percent relative to cAMP agonist control]; in test [6] it was 8.26% [at 30.8 µM]. For the same compound, the activity change, negative = inhibition in test [5] is -16.4% [at 30.8 µM].

For the compound `CCN(CC(=O)Nc1ccc(OC)cc1)C(=O)Cc1cccs1`, the Potency in test [1] is 67.5 µM (active). Besides, the Potency entry in test [2], in test [3], in test [4], in test [5] and in test [6] was “inactive” in each case.

Regarding `O=C(CN(Cc1ccco1)C(=O)c1ccc(Cl)cc1)Nc1c(Cl)cc(Cl)cc1Cl`, the Potency result in test [1], in test [2], in test [3], in test [4], in test [5] and in test [6] was “inactive” in each case.

`NC(=O)c1ccsc1NC(=O)CS(=O)(=O)c1ccc(F)cc1`: the Potency result in test [1], in test [2], in test [3], in test [4], in test [5] and in test [6] was “inactive” throughout.

On to `Cc1ccc(OCCn2c(=O)n(C)c3ccccc32)cc1`, for which the Potency entry in test [1], in test [2], in test [3], in test [5] and in test [6] was “inactive” in each case. The Potency in test [4] was 67.5 µM (active).

As to `COc1ccc(-c2cc3c(c4c2ccn4C)C2CCC3O2)cc1OC` (centres undefined), the Potency entry in test [1], in test [2] and in test [4] was “inactive” each time. Further, the activation in test [3] is 6.95% [at 17.1 µM, percent relative to cAMP agonist control]; in test [6], 10.3% [at 30.8 µM]. Further, the activity change, negative = inhibition in test [5] is 9.79% [at 30.8 µM].

Take `Cc1ccc(-c2c3c(=O)n(C)c(=O)n(C)c3c3c(C(F)(F)F)nc4ccccc4n23)cc1`: the Potency result in test [1], in test [2], in test [3], in test [4], in test [5] and in test [6] was “inactive” each time.

As for `CC(C)c1nn2c(=O)cc(COC(=O)c3cccc(NC(=O)c4cccs4)c3)nc2s1`, the Potency result in test [1], in test [2], in test [3], in test [4], in test [5] and in test [6] was “inactive” in each case.

Take `COC(=O)c1cc(NC(=O)CC2SCCNC2=O)cc(C(=O)OC)c1` (centres undefined): the Potency entry in test [1], in test [2] and in test [4] was “inactive” throughout. In addition, the activation in test [3] was 4.81% [at 17.1 µM, percent relative to cAMP agonist control]; in test [6], 0.776% [at 30.8 µM]. In test [5], the activity change, negative = inhibition was 6.38% [at 30.8 µM].

With `CN(Cc1ccccc1)C(=O)C1CCCN(Cc2cccc(Cl)c2)C1` (centres undefined), the Potency entry in test [1], in test [2], in test [3], in test [4], in test [5] and in test [6] was “inactive” throughout.

As to `C/C(=N\NS(=O)(=O)c1ccccc1)c1cc(Cl)cc(Cl)c1O`, the Potency in test [1] is 33.8 µM (active); in test [4] it was 21.3 µM (active). Besides, the Potency result in test [2], in test [3], in test [5] and in test [6] was “inactive” each time.

Regarding `C=C1CCN(C(Cc2ccccc2)C(=O)OC)S(=O)(=O)c2ccc(F)cc21` (centres undefined), the Potency entry in test [1], in test [2] and in test [4] was “inactive” in each case. Further, the activation in test [3] was 11.5% [at 17.1 µM, percent relative to cAMP agonist control]; in test [6], 14% [at 30.8 µM]. Besides, the activity change, negative = inhibition in test [5] was 2.02% [at 30.8 µM].

Source of the values: PubChem BioAssay (NCATS).
